# According to PubChem BioAssay:
# The source made the active and inactive calls.
# Experiments:
# [1] = system: XIP peptide (Xip251-270) binding; assay: small-molecule binders of XIP peptide, primary screen, biochemical, small-molecule microarray, fluorescence 635/667 nm, 0.1 µg/mL protein (AID 1182); settings: fluorescent protein binding, 635 nm, higher = more signal, called active from +8 up or from −8 down
# [2] = system: XIP peptide (Xip251-270); assay: small-molecule binders of XIP peptide, primary screen, biochemical, small-molecule microarray, fluorescence 635/667 nm, 0.5 µg/mL protein (AID 1183); settings: small-molecule microarray binding, fluorescence 635 nm; higher = more signal
# [3] = Plasmodium falciparum growth inhibition, primary screen, strain 3D7, DAPI fluorescence, 100 nL (AID 1184);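 further: parasites grown inside human red blood cells in medium with human serum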; settings: P. falciparum 3D7 growth, 3 d, higher = more signal
# [4] = biological target: Homeobox protein Hox-A13 (Mus musculus) (UniProt Q62424); assay: inhibitors of HoxA13-DNA binding, primary screen, biochemical, fluorescence polarization, labeled oligonucleotide (AID 1185); settings: 15 min, higher = more signal, called active from +8 up or from −8 down
# Homeobox protein Hox-A13 (Mus musculus), sequence (Q62424 whole entry, looked up): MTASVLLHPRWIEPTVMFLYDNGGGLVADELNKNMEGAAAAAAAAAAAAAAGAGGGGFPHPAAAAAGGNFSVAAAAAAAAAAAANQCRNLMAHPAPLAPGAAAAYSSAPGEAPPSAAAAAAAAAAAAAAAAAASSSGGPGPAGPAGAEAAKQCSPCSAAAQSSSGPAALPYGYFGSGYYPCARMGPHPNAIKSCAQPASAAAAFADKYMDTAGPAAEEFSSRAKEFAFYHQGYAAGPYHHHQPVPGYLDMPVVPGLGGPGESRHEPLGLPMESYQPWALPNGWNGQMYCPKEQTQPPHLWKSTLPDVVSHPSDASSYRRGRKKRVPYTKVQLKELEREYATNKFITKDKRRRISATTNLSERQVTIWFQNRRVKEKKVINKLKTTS
SMILES,composite z-score [1],composite z-score [2],z-score [3],z-score [4]
CC(CCN1CCCCc2nc(C)c(C)cc21)=NOC[C@@H](O)[C@H]1O[C@@H]2OC(C)(C)O[C@@H]2[C@H]1O,-0.398 (inactive),0.698,0.027,-1.75 (inactive)
CC(C)(C)N1C(=O)[C@H]2[C@H]3[C@H](O)[C@H](O)CC(=NOC[C@@H](O)COCc4ccco4)[C@H]3CC[C@H]2C1=O,0.0133 (inactive),0.72,-0.62,0.976 (inactive)
CO[C@@H]1C=CCC(=O)N[C@@H](C)C(=O)OC[C@@H](NS(=O)(=O)c2ccc(C)cc2)[C@H](C)C=CCC(=O)OC[C@H]1C,-0.778 (inactive),0.247,0.251,-1.06 (inactive)
CO[C@@H](C(C)C)[C@@H](C)C1OC(=O)CC1O (stereo not given in full),0.51 (inactive),0.129,-1.69,0.186 (inactive)
COc1cccc([C@H]2Oc3ccc(OC)cc3C(=NOCC[C@@H]3C=C[C@H](OC(C)=O)[C@@H](COC(C)=O)O3)[C@@H]2O)c1,0.451 (inactive),0.206,0.956,-5.39 (inactive)
CO[C@@H]1C=CCC(=O)N[C@@H](C)C(=O)OC[C@@H](OC)[C@H](C)C=CCC(=O)OC[C@H]1C,0.551 (inactive),0.744,-0.523,-0.0745 (inactive)
CCOC(=O)[C@H](Cc1ccccc1)NC(=O)CCC1CC(OC(=O)NCc2ccc3c(c2)OCO3)CC2(CCCC(COC(=O)NCCc3ccc(Cl)cc3)O2)O1 (stereo not given in full),0.0608 (inactive),0.563,-1.78,-1.76 (inactive)
CC[C@@H](c1ccccc1)n1c(=O)n2n(c1=O)[C@H]1[C@H](O)[C@@H]3O[C@@H]3C(=NOCc3ccccc3)[C@H]1CC2,0.265 (inactive),0.539,-1.81,-4.2 (inactive)
O=C(NN=C1C[C@@H](O)[C@@H](O)[C@@H]2[C@@H]3C(=O)N(c4ccc(F)cc4F)C(=O)[C@@H]3CC[C@H]12)OCc1ccccc1,0.081 (inactive),0.653,-0.131,-5.87 (inactive)
O=C(NCCC[N+]1=CC=NC1c1ccccc1)N1CCCc2nc(-c3ccc(Br)cc3)ccc21 (stereo not given),0.638 (inactive),0.0388,-0.449,-7.21 (inactive)
COC(=O)CC=C[C@@H](C)[C@@H](C=NOC[C@@H](C)[C@H](OCc1ccccc1)C(C)C)OC,0.0918 (inactive),-0.0012,-0.469,-3.36 (inactive)
CC(CCN1CCCc2nc(C)c(C)cc21)=NO[C@H](C)c1cn([C@@H]2COC[C@H]2O)nn1,-0.0434 (inactive),0.588,0.612,-6.65 (inactive)
CC(=O)OC[C@H]1O[C@H](CC=NOC(C)CN2CCCc3nc(C)c(C)cc32)C=C[C@@H]1OC(C)=O (stereo not given in full),1.29 (inactive),0.618,-0.224,-6.1 (inactive)
CCOC(=O)[C@H](CC(C)C)NC(=O)CCC1CC(OC(=O)NCCc2ccc(F)cc2)CC2(CCCC(COC(=O)NCc3cccc(C(F)(F)F)c3)O2)O1 (stereo not given in full),-0.0296 (inactive),0.575,-0.748,-6.52 (inactive)
O=C1[C@H]2CCn3c(=O)n(Cc4cc5c(cc4Cl)OCO5)c(=O)n3[C@H]2[C@H](O)[C@@H]2O[C@H]12,0.188 (inactive),0.639,0.0829,-0.543 (inactive)
CCc1cc2c(nc1CC)CCN(CCC(C)=NOC(C)CN1CCCCc3nc(C)c(C)cc31)C2 (stereo not given),0.531 (inactive),0.61,-1.86,-7.64 (inactive)
CC(CCC(=O)OC[C@H]1O[C@H](C#Cc2ccccc2)C=C[C@@H]1Oc1ccc(C)cc1)=NO[C@@H](C)c1cc(-c2c(C)cc(C)cc2C)no1,0.0185 (inactive),-0.333,-1.36,-1.88 (inactive)
CON=C(C)CCC(=O)OC[C@H]1O[C@H](C#Cc2ccccc2)C=C[C@@H]1Oc1ccc(C)cc1,0.177 (inactive),0.627,-0.306,-4.45 (inactive)
COCOc1ccc(Br)cc1C(=O)C=Cc1ccc2c(c1)OCO2,0.268 (inactive),0.627,-1.42,-0.353 (inactive)
COC(=O)[C@H](C)NC(=O)CCC1CC(OC(=O)NCCc2ccc(F)cc2)CC2(CCCC(COC(=O)NCCc3ccccc3OC)O2)O1 (stereo not given in full),0.784 (inactive),0.341,-1.26,-6.13 (inactive)
COC(=O)CC=C[C@@H](C)[C@@H](C=NOC[C@@H](C)[C@H](OCc1ccccc1)C(C)C)NS(=O)(=O)c1ccc(C)cc1,0.265 (inactive),-0.0132,-0.192,-4.05 (inactive)
COC(=O)C1=C(C)N(Cc2ccccc2)C2=C3C(=O)OCC[C@@H]3[C@@](O)(C(=O)OC)C(=O)N2[C@@H]1c1ccccc1,0.75 (inactive),-0.189,0.964,-0.987 (inactive)
CON=C(C)CCN1CCc2nc(-c3ccccc3)c(-c3ccccc3)cc2C1,0.257 (inactive),0.41,-1.38,-2.53 (inactive)

SMILES,composite z-score [1],composite z-score [2],z-score [3],z-score [4]
COc1ccc(O[C@H]2C=C[C@@H](c3ccccc3)O[C@@H]2COC(=O)NCc2cccc3ccccc23)cc1,-0.318 (inactive),0.143,-0.806,1.25 (inactive)
CON=C1c2cc(OC)ccc2O[C@H](c2cccc(OC)c2)[C@H]1O,0.906 (inactive),0.464,0.924,-0.365 (inactive)
COC(=O)CC=C[C@@H](C)[C@@H](C=NOC[C@@H](O)[C@H]1O[C@@H]2OC(C)(C)O[C@@H]2[C@H]1O)OC,-0.33 (inactive),-0.0618,0.364,0.321 (inactive)
COC(=O)[C@H](Cc1ccccc1)NC(=O)[C@@H](C)CO,-0.285 (inactive),-0.9,-1.23,1.16 (inactive)
COC(=O)[C@H](C)NC(=O)CCC1CC(OC(=O)NCc2cccc3ccccc23)CC2(CCCC(COC(=O)NCCCN3CCCC3=O)O2)O1 (stereo not given in full),1.17 (inactive),0.582,-0.529,-3.27 (inactive)
CC(CCN1CCCCc2nc(C)c(C)cc21)=NO[C@H](C)c1cn([C@@H]2COC[C@H]2O)nn1,0.641 (inactive),0.382,0.255,-1.36 (inactive)
CC(=O)OC[C@H]1O[C@H](CC=NOC[C@@H](O)[C@H]2O[C@@H]3OC(C)(C)O[C@@H]3[C@H]2O)C=C[C@@H]1OC(C)=O,0.232 (inactive),0.732,0.158,-0.147 (inactive)
CCOC(=O)CCN1C(=O)[C@H]2[C@H]3[C@H](O)[C@H](O)CC(=NNC(=O)OCc4ccc(OC)cc4)[C@H]3CC[C@H]2C1=O,0.353 (inactive),0.277,0.144,-3.67 (inactive)
CCOC(=O)CCN1C(=O)[C@H]2[C@H]3[C@H](O)[C@H](O)CC(=NOCC=C(C)CCC=C(C)C)[C@@H]3CC[C@H]2C1=O,0.257 (inactive),0.613,0.664,-1.21 (inactive)
COc1ccc(OC[C@H]2CN3[C@@H](CC[C@@H](C)[C@@H]3c3ccc(Br)cc3)C(=O)O2)cc1,-0.192 (inactive),0.61,-1.32,-0.626 (inactive)
COc1ccc(COC(=O)NN=C2C[C@@H](O)[C@@H](O)[C@@H]3[C@@H]4C(=O)N(c5cccc(Oc6ccccc6)c5)C(=O)[C@@H]4CC[C@H]23)cc1,-0.538 (inactive),-0.255,-1.34,-3.81 (inactive)
CC(C)[C@H](NC(=O)OC(C)(C)C)[C@@H](O)CC(=O)C(C)(C)C,-0.232 (inactive),-0.19,0.227,-0.092 (inactive)
CC(=O)OC[C@H]1O[C@H](CC=NOCC[C@@H]2C=C[C@H](OC(C)=O)[C@@H](COC(C)=O)O2)C=C[C@@H]1OC(C)=O,-0.0772 (inactive),0.677,0.256,-0.963 (inactive)
CC(C)(C)N1C(=O)[C@H]2[C@H]3[C@H](O)[C@H](O)CC(=NNC(=O)OCc4ccccc4)[C@@H]3CC[C@H]2C1=O,0.0863 (inactive),0.195,2.05,0.408 (inactive)
O=C(NN=C1C[C@@H](O)[C@@H](O)[C@@H]2[C@@H]3C(=O)N(Cc4ccccc4)C(=O)[C@@H]3CC[C@H]12)OCc1ccccc1,-0.578 (inactive),-0.0586,0.892,-0.2 (inactive)
CC(C)CON=C1[C@H]2CCn3c(=O)n(C)c(=O)n3[C@H]2[C@H](O)[C@@H]2O[C@H]12,-0.12 (inactive),0.245,1.43,0.322 (inactive)
O=C1C2=CC[C@H]3C(=O)N(Cc4ccccc4)C(=O)[C@H]3[C@H]2[C@H](O)[C@@H]2O[C@H]12,0.409 (inactive),-0.194,-0.116,-5.55 (inactive)
COc1ccc(COC(=O)NN=C2C[C@@H](O)[C@@H](O)[C@@H]3[C@@H]4C(=O)N(C[C@@H]5CCCO5)C(=O)[C@@H]4CC[C@H]23)cc1,-0.0696 (inactive),-0.239,-0.534,0.459 (inactive)
CC(=O)OC[C@H]1O[C@@H](ON=C(C)CCN2CCCCc3nc(C)c(C)cc32)[C@H](OC(C)=O)[C@@H](OC(C)=O)[C@@H]1OC(C)=O,-0.0733 (inactive),0.566,-0.98,-3.93 (inactive)
COCC#Cc1ccc([C@@H]2N[C@H](C(=O)O)CC[C@H]2C)cc1,-0.238 (inactive),-0.52,0.383,-1.46 (inactive)
CCN1C(=O)[C@H]2[C@@H]3C(=CC[C@H]2C1=O)C(=O)[C@H]1O[C@H]1[C@H]3O,-0.529 (inactive),0.568,-1.94,-6.04 (inactive)
Cc1ccc(S(=O)(=O)N[C@@H]2COC(=O)CC=C[C@@H](C)[C@H](NS(=O)(=O)c3ccc(C)cc3)COC(=O)[C@H](C)NC(=O)CC=C[C@H]2C)cc1,-0.668 (inactive),-0.564,-0.196,-1.11 (inactive)
